AMA1-RON2 inh: inhibitors of Plasmodium falciparum AMA1-RON2 interaction; AID 720542; Potency, µM (highest dose often 58.2 µM), without a hit: at the top dose activity change, negative = inhibition, actives largely listed as inhibitors; 360,000 compounds, 0.2% hits; AlphaScreen AMA1-biotinylated RON2 peptide binding;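 further: potency means the concentration at half of the fitted maximal effect; 0% = vehicle wells and -100% = peptide control; nearly all actives have a fitted effect of over 45% in size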
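AMA1 (3D7) with his tag at 25 nM final met compounds first, then biotinylated RON2 peptide at 25 nM; detection used donor plus acceptor beads, 10 µg/mL apiece, read by AlphaScreen after 30 min at room temperature.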
CHX counter: affects cycloheximide protein synthesis inhibition readout, counter-screen; cell reporter, cycloheximide protein synthesis inhibition counterscreen; max response, %; 300,000 compounds, 12% hits; in the data active means max response mostly above about 13%, no sharp cut-off; inactive means mostly below about 14%; further: read at 38.3 µM for the half of the compounds with a filed dose; 0% is about no effect
Pf growth 48h: inhibits P. falciparum growth in the first generation, 48 h. P. falciparum luciferase growth in erythrocytes, 48 h. Potency, µM (series often up to 28.7 µM), for inactives: at the top dose activity change, negative = inhibition, hits mostly inhibitors. 310,000 compounds, 5.9% hits. AID 504832; further: potency means the concentration at half of the fitted maximal effect; on the % scale 0 is the no-effect control and ±100 the full control effect
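Here the parasites carry a stable luciferase gene and grow inside erythrocytes in Albumax-based RPMI medium with compound for one erythrocytic cycle. Activity is scored as loss of luminescent signal.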
Pf growth 96h: P. falciparum growth inhibition at 96 hour, primary screen for plastid delayed-death inhibitors; AID 504834; P. falciparum luciferase reporter growth, 96 h; 320,000 compounds, 6.9% hits; Potency, µM (highest dose often 28.7 µM), for the others: at the top dose activity change, negative = inhibition, most hits filed as inhibitors; further: potency means the concentration at half of the fitted maximal effect; on the % scale 0 is the no-effect control and ±100 the full control effect
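Infected RBCs, 2% Hct / 0.05% parasitemia final; luciferase-reporter P. falciparum; cpd 96 h, 37 C, 5% CO2; luciferase detection reagent; luminescence.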
Shiga toxin inh: Shiga toxin inhibition; inhibition, % at 38.7 µM; Vero cells, Shiga toxin protein synthesis inhibition reporter; 290,000 compounds, 9.2% hits; in the data active means inhibition mostly above about 28%, no sharp cut-off; inactive means mostly below about 43%; further: 0% is about no effect
HCV inh: HCV inhibition | Huh7.5.1 HCVcc-Cre infection, luciferase reporter, 44 h | Potency, µM (highest dose often 41.8 µM), without a hit: at the highest dose activity change, negative = inhibition, hits mostly inhibitors | 340,000 compounds, 3.4% hits; further: potency means the concentration at half of the fitted maximal effect; on the % scale 0 is the no-effect control and ±100 the full control effect
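Whole-lifecycle infectious HCVcc-Cre system; cells 1,000/well, compound then virus (~0.5 moi) added 4 h after plating, 44 h culture. Luciferase read 15 sec following 15 min substrate incubation, room temp.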
Starred values were filed as active, the others as inactive; ? = inconclusive; . = no result given; [ ] = another dose, or the depositor's remark. In the library only some 21% were active in any assay of this set; here they are far more common. Unless noted, the call rests on the fitted dose curve; in most records, active means well fitted curve in the direction sought with a large enough effect; inconclusive means small, poorly fitted or top-dose-only effect, or another doubt; inactive means no such curve, though single readings can be large; an effect the other way counts as inactive or inconclusive.

SMILES | AMA1-RON2 inh | CHX counter | Pf growth 48h | Pf growth 96h | Shiga toxin inh | HCV inh
CCOc1ccc(C(=O)NCC(=O)OCc2c(C)noc2C)cc1 | 15% | -2 | 1% | 8% | -9 | 16%
NC1=NC(S)C2N=CN=C2N1 (centres undefined) | . | . | ? | 7.6µM* | . | .
Cc1ccc(/C=N/c2sc3c(c2C#N)CCC3)s1 | 4% | 55* | 71% | 7.4µM* | 114* | 3%
CCCCCCSc1ccc([C@H]2N[C@@](Cc3ccccc3)(C(=O)OC)[C@H]3C(=O)N(CC)C(=O)[C@@H]23)cc1 | 0% | . | 0.83µM* | 0.47µM* | . | 16%
Cc1occc1-c1nnc(SCC(=O)c2ccc(Cl)cc2)n1CC1CCCO1 (centres undefined) | 14% | 2 | 5% | 4% | 37 | -1%
COc1ccc(CC(=O)N/N=C(/C)c2ccco2)cc1 | 4% | 1 | 14% | 18% | -7 | 11%
CC[C@]12c3[nH]c4ccc(Cl)cc4c3CCN1C(=O)[C@@H](CC(=O)NCc1cccc(C(F)(F)F)c1)C[C@@H]2C(=O)N1CCN(C(=O)C2CC2)CC1 | -7% | . | . | . | . | 35µM*
Cc1noc(C)c1C(=O)N1CCC1(C)C(=O)NS(=O)(=O)c1cccs1 (centres undefined) | -5% | . | . | . | . | .
Cc1ccc2oc(C(=O)N(CCO)Cc3ccccc3)c(C)c2c1 | -5% | -1 | 33% | 4% | -3 | -1%
Cc1ccc2nsnc2c1NC(=O)c1ccc([N+](=O)[O-])o1 | -4% | -2 | ? | 7% | 2 | ?
NS(=O)(=O)c1cccc(NC(=O)CSc2nn(-c3ccccc3)c(=S)s2)c1 | -8% | -1 | 1.9µM* | 1.2µM* | -9 | ?
O=C(N/N=C/c1ccc(O)c(O)c1)N/N=C/c1ccc(O)c(O)c1 | ? | 13 | ? | -3% | 47 | 15%
CCc1cc2c(=O)[nH]c(N3CCOCC3)nc2s1 | -4% | 22* | 98% | 40% | 34* | 15%
O=C(c1sc2ccccc2c1Cl)N1CCC2(CC1)OCCO2 | 3% | 12* | 26% | -3% | 17 | 15%
Cn1ccc(NC(=O)c2ccc([N+](=O)[O-])cc2)n1 | -1% | . | -1% | 24% | . | 0%
COCCCNCCCOc1ccc(Cl)cc1Br | 15% | 1 | ? | ? | -11 | 13µM*
COc1ccccc1CNC(=O)COC(=O)c1cnc(C)cn1 | 13% | . | . | . | . | .
Cc1ccc(NC(=O)COc2cccc(C)c2C)cc1S(=O)(=O)N1CCCCCC1 | 0% | . | ? | ? | . | 6.3µM*
Cc1ccc(NC(=O)c2cc(-c3cc(Cl)ccc3C)n[nH]2)cc1NS(C)(=O)=O | -6% | . | . | . | . | .
O=C1NC2(CCCCCC2)C(=O)N1Cc1ccccc1Cl | 26% | 1 | 5% | 3% | -7 | 14%
C[C@H]1C=C(C(=O)N2CCN(Cc3ccc4c(c3)OCO4)CC2)O[C@@H](OCc2ccc(CO)cc2)C1 | 21% | 2 | ? | ? | -9 | 35%[8.37 µM]
CCN1C(=O)[C@H]2[C@@H](c3ccc(-c4cccc(Cl)c4)c(OC)c3)N[C@@](CC(C)C)(C(=O)OC)[C@H]2C1=O | -11% | . | 0.33µM* | 0.23µM* | . | ?
CN(C(=O)CCS(=O)(=O)c1ccc2c(c1)oc(=O)n2C)C1CCCCC1 | 6% | -5 | 22% | 4.7µM* | -18 | 15%
Cc1ccc(NC(=O)c2ccc(OC(F)(F)F)cc2)cc1S(=O)(=O)N(C)C | -9% | 12* | -29% | ? | 8 | 3.2µM*
